Results taken from the supplement of paper PMC11732987, “Enantioselective OTUD7B fragment discovery through chemoproteomics screening and high-throughput optimisation” (Communications Chemistry, 2025).

What was measured:
Test in all cases: log2 ratio of Biotin-Ahx-Ub-VS probe labelling (fragment/DMSO); higher = less target engagement (more negative = stronger competition), active = hit call of the paper (q ≤ 0.05, log2 ratio ≤ -1)
Conditions in all cases: compound concentration: 200 uM; treatment time: 3 h
USP34 = USP34 (UniProt Q70CQ2)
Sequence of USP34 (Q70CQ2 whole entry, the tested form may be a part): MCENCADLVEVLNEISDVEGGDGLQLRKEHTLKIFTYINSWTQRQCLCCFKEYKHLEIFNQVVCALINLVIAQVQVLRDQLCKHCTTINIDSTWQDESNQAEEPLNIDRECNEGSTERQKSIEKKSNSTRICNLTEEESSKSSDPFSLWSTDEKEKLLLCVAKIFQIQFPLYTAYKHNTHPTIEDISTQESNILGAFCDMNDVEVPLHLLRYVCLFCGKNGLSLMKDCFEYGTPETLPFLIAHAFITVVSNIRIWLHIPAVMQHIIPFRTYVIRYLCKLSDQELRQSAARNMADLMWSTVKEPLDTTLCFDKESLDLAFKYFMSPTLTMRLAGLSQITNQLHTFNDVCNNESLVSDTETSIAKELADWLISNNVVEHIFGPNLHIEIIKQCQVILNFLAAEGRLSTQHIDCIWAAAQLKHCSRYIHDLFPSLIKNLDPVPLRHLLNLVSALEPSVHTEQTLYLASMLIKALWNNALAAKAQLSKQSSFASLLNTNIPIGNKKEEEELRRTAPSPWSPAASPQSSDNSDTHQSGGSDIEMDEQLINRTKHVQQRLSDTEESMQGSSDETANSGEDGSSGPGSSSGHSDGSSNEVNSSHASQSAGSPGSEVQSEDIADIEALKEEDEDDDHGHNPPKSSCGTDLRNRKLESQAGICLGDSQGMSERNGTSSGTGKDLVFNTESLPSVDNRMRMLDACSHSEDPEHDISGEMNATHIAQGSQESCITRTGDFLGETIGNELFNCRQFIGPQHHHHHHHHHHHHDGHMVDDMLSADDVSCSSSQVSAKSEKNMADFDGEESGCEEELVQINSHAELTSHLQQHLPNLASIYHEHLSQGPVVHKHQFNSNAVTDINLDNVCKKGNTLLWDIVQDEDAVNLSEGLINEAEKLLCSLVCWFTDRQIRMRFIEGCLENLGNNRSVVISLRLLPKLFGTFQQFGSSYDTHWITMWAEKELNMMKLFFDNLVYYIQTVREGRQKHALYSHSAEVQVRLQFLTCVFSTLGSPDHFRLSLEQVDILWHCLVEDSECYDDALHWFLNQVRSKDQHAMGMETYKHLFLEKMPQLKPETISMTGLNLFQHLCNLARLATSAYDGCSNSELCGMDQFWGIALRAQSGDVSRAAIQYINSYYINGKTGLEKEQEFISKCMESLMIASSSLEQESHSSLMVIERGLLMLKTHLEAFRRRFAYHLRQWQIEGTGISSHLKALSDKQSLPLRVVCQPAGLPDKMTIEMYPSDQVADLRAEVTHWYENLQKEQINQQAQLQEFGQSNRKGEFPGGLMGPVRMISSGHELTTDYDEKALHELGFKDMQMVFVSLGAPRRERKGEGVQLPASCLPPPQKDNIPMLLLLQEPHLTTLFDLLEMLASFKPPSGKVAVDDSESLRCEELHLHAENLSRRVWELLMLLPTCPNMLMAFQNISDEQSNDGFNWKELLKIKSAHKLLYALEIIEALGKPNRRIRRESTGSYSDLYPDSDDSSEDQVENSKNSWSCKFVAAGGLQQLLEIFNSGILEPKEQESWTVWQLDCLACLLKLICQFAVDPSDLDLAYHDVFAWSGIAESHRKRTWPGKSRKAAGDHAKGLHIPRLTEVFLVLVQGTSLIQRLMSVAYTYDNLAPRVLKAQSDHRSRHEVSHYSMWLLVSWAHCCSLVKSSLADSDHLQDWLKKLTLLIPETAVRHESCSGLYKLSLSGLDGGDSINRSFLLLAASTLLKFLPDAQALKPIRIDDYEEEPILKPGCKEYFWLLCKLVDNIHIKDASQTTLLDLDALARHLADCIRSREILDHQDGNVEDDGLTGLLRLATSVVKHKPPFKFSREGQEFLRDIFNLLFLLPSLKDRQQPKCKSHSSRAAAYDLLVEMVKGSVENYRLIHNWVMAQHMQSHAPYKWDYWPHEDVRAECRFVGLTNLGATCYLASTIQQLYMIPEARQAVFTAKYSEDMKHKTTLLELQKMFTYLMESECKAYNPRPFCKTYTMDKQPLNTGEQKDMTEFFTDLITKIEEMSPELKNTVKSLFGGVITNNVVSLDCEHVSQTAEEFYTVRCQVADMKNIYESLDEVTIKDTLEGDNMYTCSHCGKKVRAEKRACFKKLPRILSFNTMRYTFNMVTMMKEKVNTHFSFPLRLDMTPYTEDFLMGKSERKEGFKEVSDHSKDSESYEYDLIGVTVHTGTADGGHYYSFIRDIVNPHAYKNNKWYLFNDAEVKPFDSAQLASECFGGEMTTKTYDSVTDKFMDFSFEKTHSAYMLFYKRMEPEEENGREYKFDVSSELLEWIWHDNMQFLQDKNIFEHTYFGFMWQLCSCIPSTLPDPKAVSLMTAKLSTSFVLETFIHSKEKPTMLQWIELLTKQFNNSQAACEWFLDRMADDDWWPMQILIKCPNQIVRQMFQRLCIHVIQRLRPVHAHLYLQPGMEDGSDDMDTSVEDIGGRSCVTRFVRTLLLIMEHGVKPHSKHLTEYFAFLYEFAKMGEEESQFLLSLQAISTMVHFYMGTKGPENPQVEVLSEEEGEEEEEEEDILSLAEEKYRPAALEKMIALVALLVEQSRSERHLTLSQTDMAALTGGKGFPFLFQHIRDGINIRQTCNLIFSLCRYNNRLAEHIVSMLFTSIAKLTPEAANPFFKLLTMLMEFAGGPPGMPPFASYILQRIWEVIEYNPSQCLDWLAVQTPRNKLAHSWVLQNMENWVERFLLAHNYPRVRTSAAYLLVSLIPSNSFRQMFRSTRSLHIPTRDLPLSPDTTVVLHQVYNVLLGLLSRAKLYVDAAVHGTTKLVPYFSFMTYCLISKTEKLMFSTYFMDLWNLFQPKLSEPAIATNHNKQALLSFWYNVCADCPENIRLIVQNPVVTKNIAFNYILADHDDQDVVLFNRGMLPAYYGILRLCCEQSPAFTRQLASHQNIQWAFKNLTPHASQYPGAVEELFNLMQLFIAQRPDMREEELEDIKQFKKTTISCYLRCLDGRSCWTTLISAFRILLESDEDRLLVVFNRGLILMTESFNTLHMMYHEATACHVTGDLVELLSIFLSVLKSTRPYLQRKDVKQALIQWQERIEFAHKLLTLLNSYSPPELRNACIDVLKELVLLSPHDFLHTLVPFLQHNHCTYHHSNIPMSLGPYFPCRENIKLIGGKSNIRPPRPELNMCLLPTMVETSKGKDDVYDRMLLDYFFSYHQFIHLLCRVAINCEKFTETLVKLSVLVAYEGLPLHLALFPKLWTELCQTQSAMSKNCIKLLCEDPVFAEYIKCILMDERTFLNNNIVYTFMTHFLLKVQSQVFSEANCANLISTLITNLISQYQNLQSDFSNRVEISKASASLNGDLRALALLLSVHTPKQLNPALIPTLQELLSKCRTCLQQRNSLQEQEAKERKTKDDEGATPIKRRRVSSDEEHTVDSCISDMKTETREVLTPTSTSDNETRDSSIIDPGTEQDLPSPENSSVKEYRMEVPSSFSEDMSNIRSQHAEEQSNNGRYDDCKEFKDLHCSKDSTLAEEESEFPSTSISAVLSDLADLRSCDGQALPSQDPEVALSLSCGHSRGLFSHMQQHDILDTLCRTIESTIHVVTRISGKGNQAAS
Summary of the method: (§1)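 Fragment (200 µM) or vehicle was incubated for 3 h with triplicate HEK293T lysate samples of 495 µg, which were then treated with Biotin-Ahx-Ub-VS at 0.5 µM final for 1 h. Labelled DUBs were enriched on NeutrAvidin, digested with LysC and trypsin, and analysed by diaPASEF LC-MS/MS. Values are average log2 fragment/vehicle ratios from an unpaired t-test on global-median-normalised Spectronaut label-free quantities, using proteins with ≥2 unique peptides.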

USP36 = biological target: T1, USP36 (UniProt Q9P275)
T1 sequence (whole entry): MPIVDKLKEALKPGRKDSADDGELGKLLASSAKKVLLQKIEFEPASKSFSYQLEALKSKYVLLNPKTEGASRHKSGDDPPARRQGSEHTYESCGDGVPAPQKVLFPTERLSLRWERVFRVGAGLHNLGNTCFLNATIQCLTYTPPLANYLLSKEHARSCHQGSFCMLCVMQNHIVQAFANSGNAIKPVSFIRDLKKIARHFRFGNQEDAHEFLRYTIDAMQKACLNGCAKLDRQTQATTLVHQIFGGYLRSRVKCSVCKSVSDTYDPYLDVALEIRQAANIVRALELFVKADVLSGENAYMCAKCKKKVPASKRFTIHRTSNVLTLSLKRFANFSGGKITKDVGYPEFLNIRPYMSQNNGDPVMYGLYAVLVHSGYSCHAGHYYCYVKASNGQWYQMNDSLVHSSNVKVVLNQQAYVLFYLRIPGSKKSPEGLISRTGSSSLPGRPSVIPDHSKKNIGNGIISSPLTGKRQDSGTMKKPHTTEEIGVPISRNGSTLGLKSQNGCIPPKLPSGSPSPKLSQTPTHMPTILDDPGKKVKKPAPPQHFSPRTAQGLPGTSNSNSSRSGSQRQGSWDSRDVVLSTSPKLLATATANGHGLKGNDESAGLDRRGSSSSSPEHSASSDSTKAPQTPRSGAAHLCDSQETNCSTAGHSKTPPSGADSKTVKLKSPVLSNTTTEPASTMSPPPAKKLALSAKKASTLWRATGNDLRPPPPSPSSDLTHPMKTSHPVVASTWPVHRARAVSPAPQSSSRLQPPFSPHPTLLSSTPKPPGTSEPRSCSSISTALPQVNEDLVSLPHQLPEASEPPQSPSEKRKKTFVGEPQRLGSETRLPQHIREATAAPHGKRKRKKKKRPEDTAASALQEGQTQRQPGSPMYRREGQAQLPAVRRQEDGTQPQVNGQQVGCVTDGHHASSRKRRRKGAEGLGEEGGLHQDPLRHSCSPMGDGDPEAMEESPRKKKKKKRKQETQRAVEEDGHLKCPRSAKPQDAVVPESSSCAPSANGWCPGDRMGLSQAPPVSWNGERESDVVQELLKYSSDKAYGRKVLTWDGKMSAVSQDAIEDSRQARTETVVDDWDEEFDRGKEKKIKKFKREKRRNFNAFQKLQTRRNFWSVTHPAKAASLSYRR
Summary of the method: as §1

USP38 = biological target: T2, USP38 (UniProt Q8NB14)
T2 sequence (whole entry): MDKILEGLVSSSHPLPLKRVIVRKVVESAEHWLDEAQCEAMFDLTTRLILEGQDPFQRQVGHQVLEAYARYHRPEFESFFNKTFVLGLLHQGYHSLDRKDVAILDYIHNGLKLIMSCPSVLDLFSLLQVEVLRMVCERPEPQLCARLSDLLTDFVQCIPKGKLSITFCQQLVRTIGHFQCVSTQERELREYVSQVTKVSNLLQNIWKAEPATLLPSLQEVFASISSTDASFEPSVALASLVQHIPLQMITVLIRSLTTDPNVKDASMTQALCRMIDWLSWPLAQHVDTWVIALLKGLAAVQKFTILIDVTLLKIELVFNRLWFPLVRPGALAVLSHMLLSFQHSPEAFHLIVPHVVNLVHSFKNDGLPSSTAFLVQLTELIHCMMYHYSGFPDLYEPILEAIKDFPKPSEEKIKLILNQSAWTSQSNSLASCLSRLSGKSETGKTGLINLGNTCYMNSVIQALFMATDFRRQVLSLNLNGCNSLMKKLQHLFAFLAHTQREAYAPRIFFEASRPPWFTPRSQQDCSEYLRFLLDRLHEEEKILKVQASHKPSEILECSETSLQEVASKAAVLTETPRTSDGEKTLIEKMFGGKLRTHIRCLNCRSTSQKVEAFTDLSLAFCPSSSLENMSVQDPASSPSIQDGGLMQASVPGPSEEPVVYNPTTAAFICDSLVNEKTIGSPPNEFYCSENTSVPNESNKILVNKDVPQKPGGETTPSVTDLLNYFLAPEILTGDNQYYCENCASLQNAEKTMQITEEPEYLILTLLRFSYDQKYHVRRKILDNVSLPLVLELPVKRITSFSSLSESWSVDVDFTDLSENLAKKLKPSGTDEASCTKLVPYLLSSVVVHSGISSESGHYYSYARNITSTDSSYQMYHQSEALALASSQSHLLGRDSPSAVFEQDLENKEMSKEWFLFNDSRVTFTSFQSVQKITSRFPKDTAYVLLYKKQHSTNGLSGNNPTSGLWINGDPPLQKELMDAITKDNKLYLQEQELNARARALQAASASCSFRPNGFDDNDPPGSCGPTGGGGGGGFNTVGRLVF
Summary of the method: as §1

USP39 = biological target: T3, USP39 (UniProt Q53GS9)
T3 sequence (whole entry): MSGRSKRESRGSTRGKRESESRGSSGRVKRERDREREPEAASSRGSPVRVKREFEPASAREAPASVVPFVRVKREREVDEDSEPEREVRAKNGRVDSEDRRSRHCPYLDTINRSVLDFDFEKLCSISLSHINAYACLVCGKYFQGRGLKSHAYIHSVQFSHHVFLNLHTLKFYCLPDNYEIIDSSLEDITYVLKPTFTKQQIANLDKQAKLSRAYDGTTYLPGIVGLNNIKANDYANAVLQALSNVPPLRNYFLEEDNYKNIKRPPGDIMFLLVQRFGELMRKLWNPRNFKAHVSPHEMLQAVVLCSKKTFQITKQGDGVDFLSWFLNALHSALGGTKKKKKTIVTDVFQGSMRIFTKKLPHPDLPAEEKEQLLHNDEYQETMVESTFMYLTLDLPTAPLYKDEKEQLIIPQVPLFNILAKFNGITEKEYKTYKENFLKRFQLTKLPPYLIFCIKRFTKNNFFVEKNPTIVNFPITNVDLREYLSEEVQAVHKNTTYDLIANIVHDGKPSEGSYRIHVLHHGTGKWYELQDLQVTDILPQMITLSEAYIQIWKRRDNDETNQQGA
Summary of the method: as §1

USP4 = biological target: T4, USP4 (UniProt Q13107)
T4 sequence (whole entry): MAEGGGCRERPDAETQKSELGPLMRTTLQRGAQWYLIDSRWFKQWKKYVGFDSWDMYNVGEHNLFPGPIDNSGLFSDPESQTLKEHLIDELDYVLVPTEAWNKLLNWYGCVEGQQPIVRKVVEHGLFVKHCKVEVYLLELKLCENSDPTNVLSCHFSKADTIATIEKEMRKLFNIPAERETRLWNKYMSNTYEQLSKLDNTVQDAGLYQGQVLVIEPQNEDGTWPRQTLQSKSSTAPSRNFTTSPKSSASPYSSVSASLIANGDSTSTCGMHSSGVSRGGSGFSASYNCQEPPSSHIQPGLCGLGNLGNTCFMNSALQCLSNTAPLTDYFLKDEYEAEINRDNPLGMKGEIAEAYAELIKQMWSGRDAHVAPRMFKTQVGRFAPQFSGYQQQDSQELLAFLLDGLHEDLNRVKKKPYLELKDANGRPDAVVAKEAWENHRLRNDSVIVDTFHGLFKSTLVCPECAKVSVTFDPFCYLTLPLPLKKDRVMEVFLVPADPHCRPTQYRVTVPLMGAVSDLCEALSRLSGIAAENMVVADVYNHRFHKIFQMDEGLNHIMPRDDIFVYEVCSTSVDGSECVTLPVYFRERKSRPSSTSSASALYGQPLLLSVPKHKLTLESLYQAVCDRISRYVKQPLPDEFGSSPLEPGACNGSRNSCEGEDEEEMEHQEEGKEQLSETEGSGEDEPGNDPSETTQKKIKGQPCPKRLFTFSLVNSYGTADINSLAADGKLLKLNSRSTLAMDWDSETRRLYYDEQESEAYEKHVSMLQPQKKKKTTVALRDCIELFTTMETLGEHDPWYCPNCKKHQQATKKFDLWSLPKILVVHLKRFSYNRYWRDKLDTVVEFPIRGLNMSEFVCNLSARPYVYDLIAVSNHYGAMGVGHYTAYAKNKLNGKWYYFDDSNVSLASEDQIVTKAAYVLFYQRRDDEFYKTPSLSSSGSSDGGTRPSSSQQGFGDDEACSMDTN
Summary of the method: as §1

Measured: log2 ratio of Biotin-Ahx-Ub-VS probe labelling

Cc1cccc(C)c1NC(=O)CCl
inactive: USP34 -0.0998 | USP36 -0.33 | USP38 -0.0307 | USP39 0.204 | USP4 -0.132
